Data: PubChem BioAssay (NCATS)
Records with an inconclusive call do not appear. Values without a mark were called inactive. Calls follow the shape of the dose curve; as a rule, active = well fitted inhibition curve with a large enough effect; inconclusive = small, poorly fitted or top-dose-only effect; inactive = flat fitted curve, though single readings scatter.

target: Calcium and integrin-binding protein 1 (Homo sapiens) (UniProt Q99828); experiment: Primary qHTS for Identification of Calcium Integrin Binding Protein 1 (CIB1) Competitor (AID 1508620); settings: CIB1-GST / FITC-alphaIIb peptide fluorescence polarization; series mostly up to 114 µM; activity change, negative = inhibition: at the top concentration;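 also: GST tagged CIB1 binding a fluorescein labelled alphaIIb integrin peptide tracer; top concentration of the series differs between compounds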
Sequence (Q99828 whole entry, looked up): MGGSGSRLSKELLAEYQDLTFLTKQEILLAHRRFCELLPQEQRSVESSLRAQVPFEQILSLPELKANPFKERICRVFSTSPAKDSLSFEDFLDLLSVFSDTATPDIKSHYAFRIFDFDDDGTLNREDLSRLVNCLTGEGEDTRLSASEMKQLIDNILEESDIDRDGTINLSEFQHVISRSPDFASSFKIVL
Summary of the method: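 CIB1-GST (1 uM final) and compound incubated 15 min at room temperature before adding FITC-alphaIIb peptide tracer (100 nM final). Competition for binding read by fluorescence polarization (ex 480, em 540) after another 15 min at room temperature.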
% is scaled to controls: 0 for no effect and ±100 for the full control effect.

Row | SMILES | activity change, negative = inhibition
1 | NC(=O)C1CCN(c2nc(-c3cccc4sc5ccccc5c34)cs2)CC1 | -3.42%
2 | O=S1(=O)N=C(Oc2ccc3ccccc3c2)c2ccccc21 | -11.1%
3 | CC1(C)CC2CC(C)(CN2S(=O)(=O)c2ccc(C(=O)Nc3cccc(S(=O)(=O)N4CCOCC4)c3)cc2)C1 (stereo not given) | 8.98%
4 | O=C(OCC#CCSc1nnc(-c2cccc3ccccc23)o1)c1ccc2ccccc2c1 | -0.405%
5 | COc1ccc(C2Nc3ccccc3C(=O)N2Cc2ccco2)cc1COc1ccc(NC(C)=O)cc1 (stereo not given) | 4.83%
6 | O=C1CCc2cc(S(=O)(=O)Nc3cccc(C(F)(F)F)c3)ccc2N1 | 1.01%
7 | Cn1c2cc(S(C)(=O)=O)sc2c2cnn(Cc3ccccc3F)c(=O)c21 | 3.17%
8 | O=C(Cc1nnc(-c2nc3ccccc3[nH]2)o1)Nc1cc(C(F)(F)F)ccc1Cl | -0.3%
9 | COc1cc(O)c(C(CC(=O)N2CCCC(C(C)C)C2)c2ccc3c(c2)OCO3)c(OC)c1 (stereo not given) | -0.858% [at 228 µM]
10 | O=C1CCc2cc(S(=O)(=O)Nc3ccncc3)ccc2N1 | 5.68%
11 | O=C1CCc2cc(S(=O)(=O)Nc3cccc(Br)c3)ccc2N1 | -2.16%
12 | Cc1ccccc1C(=O)N1CCc2cc(-c3nc(NC(=O)Cc4ccc5c(c4)OCCO5)sc3C)ccc21 | 5.22%
13 | O=C(OCC#CCSc1nnc(-c2cccc3ncccc23)o1)c1ccc(F)cc1 | 4.08%
14 | COc1cc(-c2ccc3ncnc(NCC4CCCO4)c3c2)cc(OC)c1OC (stereo not given) | 0.423%
15 | Cc1ccc(-c2ccc(=O)n(CC(=O)N(C)C(C)c3cccs3)n2)cc1 (stereo not given) | -7.22%
16 | O=C(O)c1ccc(CSc2nnc(-c3ccc([S+](=O)([O-])N4CCCC4)cc3)n2-c2ccccc2)cc1 | -2.77%
17 | CC(C)(C)c1ccc(-n2cnc3cc(C(=O)N4CCCCC4)ccc32)cc1 | 0.337%
18 | NC(=O)C1CCN(c2nc(-c3cccs3)cs2)CC1 | -2.72%
19 | O=C(O)c1ccc(O)c2ncc(NCC3CCCN(CCc4ccccc4)C3)cc12 (stereo not given) | -9.95%
20 | CC(C)(C)c1cccc(-n2cnc3cc(C(=O)N4CCCCC4)ccc32)c1 | 0.3%

Row | SMILES | activity change, negative = inhibition
21 | O=C(Nc1ccc2ccccc2c1)Nc1nnc(-c2ccc(O)cc2)s1 | 1.92%
22 | N#Cc1no[n+]([O-])c1-c1ccccc1 | -2.19%
23 | FC(F)(F)c1cc(-c2ccc(CNc3nc(-c4ccncc4)nc4ccccc34)cc2)ccn1 | 26.1%
24 | Cn1c2cc(C#N)sc2c2cnn(Cc3ccccc3F)c(=O)c21 | -2.87%
25 | Cc1csc(CNc2ncnc3ccc(-c4ccc(C(=O)O)o4)cc23)n1 | -17.5%
26 | O=C1CCCC2=C1C1(CCCC1)N=C(Nc1nc3cc(Br)ccc3o1)N2 | 1.75%
27 | O=C1CC(c2ccccc2)CC2=C1C1(CCCCC1)N=C(Nc1nc3ccccc3o1)N2 (stereo not given) | -0.551%
28 | CN(Cc1ccco1)c1ncnc2ccc(-c3cccc(Cl)c3)cc12 | 4.21%
29 | N#Cc1nc(Nc2cccc(C(F)(F)F)c2)nc(NC2CCCC2)n1 | 3.98%
30 | COc1cccc(CN2C(=O)c3ccccc3NC2c2ccc(OC)c(COc3ccc(NC(C)=O)cc3)c2)c1 (stereo not given) | 3.22%
31 | COc1cccc(C2=Nn3c(nnc3-c3ccccc3C)SC2)c1 | -13.2%
32 | COc1ccc(C(=O)Nc2ccc(-c3nc4ccccc4[nH]3)cc2)cc1Br | 2.69%
33 | O=C1c2ccccc2C(=O)N1Cc1ccccc1 | -1.94%
34 | Cc1cccc(N2CCN(C(=S)Nc3cc(C)ccn3)CC2)c1 | -20.4%
35 | COc1cc(-c2nc(Nc3ccc(F)c(F)c3)c3ccccc3n2)cc(OC)n1 | 3.21%
36 | COc1cccc(C2c3c(ncn(-c4cccc(F)c4)c3=N)Oc3ccc4ccccc4c32)c1 (stereo not given) | 8.78%
37 | Cc1noc(C)c1-c1ccc2ncnc(NCc3cccc(-c4ccccc4)c3)c2c1 | 4.75%
38 | Cc1ccnc(NC(=S)N2CCN(c3cc(C(F)(F)F)cc(C(F)(F)F)c3)CC2)c1 | -19.7%
39 | O=[S+]([O-])(NCC#CCSc1nnc(-c2cccc3ccccc23)o1)c1ccc(F)cc1 | -3%
40 | COc1cccc(S(=O)(=O)N2CCN(S(=O)(=O)c3ccc4c(c3)OCCO4)CC2)c1 | 1.72%
